Drawing on PubChem BioAssay AID652010 (The Scripps Research Institute Molecular Screening Center, 2013), this text covers inhibition for 27 molecules.

In general, inhibition refers to the drop in the measured response relative to a control, in per cent.

The campaign covered roughly 370,000 compounds. About 4,100 (1.1%) were called active. What follows is part of a selection rich in actives, with near analogues and random picks from the rest. A number with no mark means an inactive call.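 The calls were made as follows: active = inhibition above the mean over all tested compounds plus 3 SD (cut at about 3.6% in these data); inactive = the rest.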

The nature of this assay: relief of DAX-1 repression of SF-1 activity – cell-based, luminescence, SF-1 (NR5A1), full-length DAX-1, primary screen (AID 652010).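 Also: 0% = DAX-1 cells with DMSO and 100% = cells lacking DAX-1 with DMSO.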 The settings on record: HEK293T StAR-luciferase reporter, SF-1/DAX-1 repression relief; at 6.8 µM; stronger effect = higher value. On the technique in general: A reporter such as luciferase makes a cellular process visible.
Consider `COc1ccc(N2CCN(CCNS(=O)(=O)c3ccc(C(C)(C)C)cc3)CC2)cc1`, for which the inhibition is -0.04%.
The result for `CC(=NNC(N)=O)C1CC2CCC1CC2` (configuration not stated) reads 1.47%; that for `O=C(CCSc1ccccc1)N1CCN(c2ccccc2F)CC1`, 3.74% (active).
Turning to `Cc1cc(C(=O)NCCc2ccc(Cl)cc2)c(C)o1`, the inhibition was 5.45% (active).
In the case of `O=[N+]([O-])c1ccc(N/N=C2/CCCCC2c2ccccn2)c([N+](=O)[O-])c1` (configuration not stated), the inhibition is -0.26%.
For `CCOC(=O)c1c(S(=O)(=O)Nc2ccc(CN3CCC(C)CC3)cc2)c(C)n(C)c1C`, the inhibition was 5.11% (active).
On to `CCOc1cc(C(=O)Nc2ccc(S(=O)(=O)Nc3cnc4ccccc4n3)cc2)cc(OCC)c1OCC`, for which the inhibition was -0.22%.
As for `CSc1ccccc1NC(=O)c1cc(C2CC2)on1`, the inhibition is 3.85% (active).
As to `COC[C@@H]1CCCN1c1ccc2c(c1)O[C@H](C)CCN(C1CC1)S2(=O)=O`, the inhibition is -1.04%.
Consider `Cc1ccc(-n2c(SCC(=O)Nc3ccc(S(=O)(=O)Nc4nccs4)cc3)nnc2-c2ccncc2)cc1`, for which the inhibition is -0.77%.
The figure for `O=C(CCc1nnc2ccc(NCc3ccco3)nn12)Nc1cc(F)ccc1F` is 1.27%.
The figure for `O=C(COC(=O)c1cc(=O)[nH]c2ccccc12)NCc1cccc(Cl)c1` is -1.15%.
Consider `CC1CCN(CCCNC(=O)CN2C(=O)CSc3ccc(S(=O)(=O)N4CCCCC4)cc32)CC1`, for which the inhibition was 4.58% (active).
The result for `Cn1c(=O)c([N+](=O)[O-])c(Oc2ccccc2)c2ccccc21` reads -1.48%; that for `O=C(NC1CCCCCC1)C1CCN(C(=O)c2ccc(Cl)cc2)CC1`, -1.38%; that for `CN1C(=O)C2CC(O)C(SC3CC4C(=O)N(C)C(=O)C4CC3O)CC2C1=O` (configuration not stated), 0.64%.
The figure for `Cc1ccc(NS(=O)(=O)c2cc3c(cc2Br)NC(=O)CO3)cc1C` is -2.1%; for `CN(C)Cc1cn(-c2ccc(-c3noc4c3C(=O)N(CC(=O)N3CCOCC3)CC4)cc2)nn1` it is -0.33%; for `COc1ccc(CNC(=O)COc2ccccc2C(=O)c2cnn(-c3ccccc3)c2)cc1OC` it is 4% (active).
In the case of `O=C(O)C1C2C=CC(O2)C1C(=O)Nc1ccccn1` (configuration not stated), the inhibition is 0.46%.
As to `COc1ccccc1-c1nnc(NC(=O)c2ccc3ncsc3c2)o1`, the inhibition was 0.87%.
Take `Cn1cccc1C(=O)OCC(=O)NCCc1ccccc1`: the inhibition was 0.5%.
The figure for `Cc1ccc(C(=O)Nc2nnc(C3=COCCO3)o2)cc1C` is 1.49%; for `Cc1nc(N2CCCCC2)sc1C=O` it is 0.27%.
Take `COC(=O)C1CN(CCc2ccccc2)CCS(=O)(=O)N1Cc1ccc(F)cc1` (configuration not stated): the inhibition is -0.43%.
Regarding `COc1cc(/C=C/CO)cc(OC)c1O[C@@H]1O[C@H](CO)[C@@H](O)[C@H](O)[C@H]1O`, the inhibition was 0.72%.
The figure for `C/C(=N/NC(=S)Nc1ccccc1)c1ccc2c(c1)OCO2` is 0.83%.
